These results are taken from PubChem BioAssay AID1030 (National Center for Advancing Translational Sciences (NCATS), 2008).

About 16,000 (7.3%) of roughly 220,000 compounds were called active. Inconclusive results (about 25%) are left out. Calls follow the shape of the dose curve; as a rule, active = well fitted inhibition curve with a large enough effect (not every such curve was filed as active); inconclusive = small, poorly fitted or top-dose-only effect, or another doubt; inactive = no such curve, though single readings can be large or run the other way. The entries come from a sample that favours actives as a whole. Entries that show only a call come without a potency.
Potency is read from the fitted curve at half-maximal effect.

For this test, the target named is Aldehyde dehydrogenase 1A1 (Homo sapiens) (UniProt P00352). The test is described as follows: qHTS Assay for Inhibitors of Aldehyde Dehydrogenase 1 (ALDH1A1). Conditions: Purified ALDH1A1, NADH fluorescence, propionaldehyde substrate; series mostly up to 75.3 µM. On the technique in general: In qHTS, concentration-response curves come from the screen itself.
Chain of Aldehyde dehydrogenase 1A1 (Homo sapiens) (P00352 whole entry, looked up): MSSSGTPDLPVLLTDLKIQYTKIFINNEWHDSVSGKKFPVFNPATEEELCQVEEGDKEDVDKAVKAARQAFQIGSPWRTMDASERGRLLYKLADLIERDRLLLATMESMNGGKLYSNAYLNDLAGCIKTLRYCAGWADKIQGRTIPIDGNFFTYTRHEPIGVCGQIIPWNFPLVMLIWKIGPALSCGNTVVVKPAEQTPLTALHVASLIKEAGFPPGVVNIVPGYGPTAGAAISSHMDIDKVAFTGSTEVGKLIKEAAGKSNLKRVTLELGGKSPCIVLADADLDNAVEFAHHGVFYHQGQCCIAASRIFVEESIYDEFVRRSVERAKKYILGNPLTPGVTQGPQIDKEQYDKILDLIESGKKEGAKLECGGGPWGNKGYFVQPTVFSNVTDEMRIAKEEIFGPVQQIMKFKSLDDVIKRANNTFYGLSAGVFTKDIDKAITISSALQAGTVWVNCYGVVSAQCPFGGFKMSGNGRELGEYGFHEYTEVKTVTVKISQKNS
Turning to `COC(=O)c1ccc(CN2CCC(CO)(Cc3ccc(OC)cc3)CC2)cc1`, the Potency entry is “inactive”.

Turning to `O=C(COC(=O)CCCNC(=O)c1ccc(Cl)cc1)Nc1cc(Cl)ccc1Cl`, the Potency entry was “inactive”.

Consider `COc1ccc(N(C(=O)c2cccnc2)S(=O)(=O)c2ccc3c(c2)n(C)c(=O)n3C)cc1`, for which the Potency entry is “inactive”.

For `O=C(NNC(=O)c1ccc(Cl)cc1Cl)c1cccs1`, the Potency entry is “inactive”.

Turning to `CCOC(=O)C1(Cc2cccc(OC)c2)CCCN(S(=O)(=O)c2cccnc2)C1` (stereo not given), the Potency result was “inactive”.

As for `COCCNC(=O)CCCn1c(=O)c2ccccc2n(Cc2cccc([N+](=O)[O-])c2)c1=O`, the Potency result is “inactive”.

For `Cc1c(Cl)c([N+](=O)[O-])nn1CC(=O)NCC1CCCO1` (stereo not given), the Potency entry is “inactive”.

With `CCc1ccc(-n2c(=S)sc3c(=O)n(-c4ccccc4OC)c(=S)[nH]c32)cc1`, the Potency is 12.6 µM (active).

On to `Cc1ccc(C(=O)CNc2ccc(F)cc2)cc1`, for which the Potency was 11.2 µM (active).

As for `Cc1cc(=O)[nH]c(SCC(=O)N2c3ccccc3CC2C)n1` (stereo not given), the Potency entry was “inactive”.

Regarding `CC1(C)CC(=O)C(N=Nc2c(F)cccc2F)=C(O)C1`, the Potency was 12.6 µM (active).

For the molecule `COCCn1c(N)c(N(Cc2ccccc2)C(=O)C2CCCCC2)c(=O)[nH]c1=O`, the Potency entry is “inactive”.

In the case of `COc1cc(/C=C/CO)cc(OC)c1O[C@@H]1O[C@H](CO)[C@@H](O)[C@H](O)[C@H]1O`, the Potency entry is “inactive”.

In the case of `CC1CC(=O)Nc2ccccc2N1S(=O)(=O)c1cccs1` (stereo not given), the Potency entry was “inactive”.

Turning to `CN1CCN(S(=O)(=O)c2ccc(N3CCN(S(=O)(=O)c4cccs4)CC3)nc2)CC1`, the Potency entry was “inactive”.

As for `COc1cc(/C=N/O)cc(Br)c1OCc1cccc(Cl)c1`, the Potency entry is “inactive”.

As for `CN(C)c1ccc(-n2cccc2/C=C2/SC(=Nc3ccc(F)cc3)NC2=O)cc1`, the Potency entry is “inactive”.

With `CS(=O)(=O)n1nc(-c2ccco2)nc1N`, the Potency entry was “inactive”.

Take `O=C(/C=C/c1ccc(Cl)cc1Cl)NCc1ccco1`: the Potency result is “inactive”.

In the case of `O=C(NNS(=O)(=O)c1ccccc1C(F)(F)F)c1cc2ncc(C(F)(F)F)cc2s1`, the Potency result was “inactive”.

As for `Nc1nonc1C(=O)NCCc1ccccc1`, the Potency result is “inactive”.

With `Cc1ccn(C(CC(=O)c2ccc(Br)cc2)C(=O)O)n1` (stereo not given), the Potency result was “inactive”.

For the molecule `O=P(O)(CN1CCCCCC1)C1Cc2ccccc2C1`, the Potency entry is “inactive”.

Turning to `CN(C)c1ccc(/C=C/C(=O)c2ccc(C(C)(C)C)cc2)cc1[N+](=O)[O-]`, the Potency result was “inactive”.

`Cc1nc(NC(=O)CN(C)S(=O)(=O)c2ccc(Cl)cc2)sc1C`: the Potency entry was “inactive”.

Regarding `COc1ccc(CCNC(=O)C(=O)NCc2ccccc2C)cc1OC`, the Potency result was “inactive”.

`CCOc1ccc(NC(=O)C2CCCN(C(=O)Nc3ccccc3)C2)cc1` (stereo not given): the Potency result was “inactive”.

`CC(C)(C)n1nnnc1C(c1ccc(F)cc1)N1CCN(Cc2ccc3c(c2)OCO3)CC1` (stereo not given): the Potency entry was “inactive”.

With `CC1Cc2ccccc2N1S(=O)(=O)c1c(N)n(C)c(=O)n(C)c1=O` (stereo not given), the Potency result is “inactive”.

`CC1(C)CC(N(Cc2ccccc2)C(=O)Cc2ccccc2)CCO1` (stereo not given): the Potency result was “inactive”.

For `O=C(c1cccc(S(=O)(=O)N2CCOCC2)c1)N1CCOCC1`, the Potency entry is “inactive”.

Turning to `Cc1ccc(C2NC(=S)NC3=C2N2CCC3CC2)cc1` (stereo not given), the Potency was 8.91 µM (active).

Take `COc1ccc(NC(=O)c2cccc(NC(=O)c3ccco3)c2)c(OC)c1`: the Potency entry is “inactive”.

For the molecule `O=C(Nc1ccc(N2CCN(C(=O)c3cccs3)CC2)cc1)c1cccnc1Cl`, the Potency entry is “inactive”.

Turning to `N#C/C(=C(\O)C(F)(F)F)c1nnc2n1CCCCC2`, the Potency is 4.47 µM (active).

Take `CC(C)(C)NC(=O)CN(C(=O)c1csnn1)c1ccccc1-c1ccccc1`: the Potency entry was “inactive”.

Turning to `O=C(N/N=C/c1ccccn1)c1ccc(S(=O)(=O)N2CCCCCC2)cc1`, the Potency result is “inactive”.

As for `N#CC1(C#N)C(C(=O)C23CC4CC(CC(C4)C2)C3)C12CCOCC2` (stereo not given), the Potency entry is “inactive”.

`CCSc1nnc(NC(=O)c2ccc(C)cc2)s1`: the Potency entry was “inactive”.

`OCCC1CN(Cc2cnc(-c3ccccc3)s2)CCN1CCc1ccccc1` (stereo not given): the Potency entry is “inactive”.

`COc1ccc(OCC(=O)Nc2nnc(-c3ccco3)s2)cc1`: the Potency is 22.4 µM (active).

Regarding `CC(C)C(=O)Nc1cccc(NC(=S)NC(=O)C(c2ccccc2)c2ccccc2)c1`, the Potency was 25.1 µM (active).

In the case of `O=C(O)c1ccc(/C=N/NC(=S)NCc2ccccc2)cc1`, the Potency result was “inactive”.

For `COCCCNC(=S)NC(=O)c1ccccc1`, the Potency result was “inactive”.

Turning to `NC(N)=Nc1nc2ccc(Br)cc2c(=O)[nH]1`, the Potency entry was “inactive”.

As to `CC(C)N(Cc1nc(-c2ccc3c(c2)OCO3)no1)CC1CCC(=O)N1` (stereo not given), the Potency entry is “inactive”.

As for `CCOC(=O)c1c(NC(=O)CCl)sc(C(=O)N(CC)CC)c1C`, the Potency is 10 µM (active).

In the case of `COc1ccc(/C=N/N=C2/C(=O)Nc3ccccc32)cc1O`, the Potency result is “inactive”.

With `O=C(NC1CCCCC1)C1c2ccccc2C(=O)N1Cc1ccco1` (stereo not given), the Potency entry was “inactive”.

As for `CCN(CC)C(=O)CS(=O)CC(=O)Nc1cc(OCCOC)c(Cl)cc1Cl` (stereo not given), the Potency result is “inactive”.

For the molecule `COc1cc(NC(=O)c2cc([N+](=O)[O-])ccc2Br)ccc1NC(=O)c1ccco1`, the Potency result is “inactive”.

With `O=C(C/C(=N\NC(=O)c1ccccc1Br)C(F)(F)F)c1cccs1`, the Potency entry was “inactive”.

Consider `Cc1ccc(-n2ncc3c(=O)n(-c4ccc(C)c(C)c4)c(-c4ccco4)nc32)cc1`, for which the Potency is 25.1 µM (active).

As for `CC(=O)NC(CC(=O)O)c1ccc(F)cc1` (stereo not given), the Potency entry was “inactive”.

On to `COC(=O)CNC(=O)c1ccc2c(c1)S(=O)(=O)c1ccccc1C2=O`, for which the Potency is 11.2 µM (active).

Turning to `COc1ccc(C(=O)Nc2c(Cl)cc(Cl)cc2C(=O)N2CCC(C)CC2)cc1`, the Potency result is “inactive”.

With `Cc1ccc(N2C(=O)CC(NCc3ccc4c(c3)OCO4)C2=O)cc1Cl` (stereo not given), the Potency is 22.4 µM (active).

Turning to `COC(=O)Cc1c(O)ccn(Cc2cccc(C(F)(F)F)c2)c1=O`, the Potency entry was “inactive”.

For `CCOC(=O)c1c(Cc2ccc(Cl)cc2)c[nH]c1C`, the Potency entry was “inactive”.

Take `Cc1cccc2cc(CN(Cc3ccc4c(c3)OCO4)Cc3nnnn3C3CCCC3)c(=O)[nH]c12`: the Potency is 11.2 µM (active).

As for `Cc1cc2nc(C)n(CCCNC(=O)Nc3ccccc3)c2cc1C`, the Potency entry is “inactive”.

In the case of `CCC1(C)Cc2c(sc3nnn(CC(=O)Nc4ccc(Cl)cc4)c(=O)c23)CO1` (stereo not given), the Potency result was “inactive”.

As to `COC(=O)c1nc(NC(=O)c2ccc(C(C)(C)C)cc2)n[nH]1`, the Potency result was “inactive”.

As to `O=C(COC(=O)c1cnccn1)Nc1cccc2ccccc12`, the Potency entry is “inactive”.

As to `CN(C)NC(=O)C(NC(=O)c1ccc(N)cc1)C12CC3CC(CC(C3)C1)C2` (stereo not given), the Potency result was “inactive”.

Take `CCOc1ccc(C(CC(=O)O)NC(=O)C23CC4CC(CC(C4)C2)C3)cc1OC` (stereo not given): the Potency result is “inactive”.

On to `Cc1ccc(N2C(=O)SC(N(CC(=O)O)c3ccc(C)cc3)C2=O)cc1` (stereo not given), for which the Potency result is “inactive”.

On to `O=C(Cn1c(=S)nc2ccccn21)N1CCc2ccccc2C1`, for which the Potency entry was “inactive”.

As to `Cc1nnc(SCC(=O)N2CCN(c3ccccc3)CC2)n1-c1ccccc1`, the Potency entry is “inactive”.

Turning to `Cc1cc(C)nc(NC(=O)Nc2ccccc2C(F)(F)F)n1`, the Potency was 35.5 µM (active).
